Measurements: article PMC7862700, “An all-to-all approach to the identification of sequence-specific readers for epigenetic DNA modifications on cytosine”

Experiments:
Assay in all cases: DAPPL (digital affinity profiling via proximity ligation, sequencing); 10 mM Tris-HCl pH 7.5, 50 mM NaCl, 1 mM DTT, 4% glycerol, room temperature, 30 min; GST-TFs on glutathione beads, 16-mer random dsDNA library, 0.1% formaldehyde crosslink after washing; high values mean tight binding
[1] = biological target: T1, FLI1 (Homo sapiens, UniProt Q01543 1-452); details: protein: recombinant; tags: N-terminal GST; dsDNA, one strand shown
T1 sequence: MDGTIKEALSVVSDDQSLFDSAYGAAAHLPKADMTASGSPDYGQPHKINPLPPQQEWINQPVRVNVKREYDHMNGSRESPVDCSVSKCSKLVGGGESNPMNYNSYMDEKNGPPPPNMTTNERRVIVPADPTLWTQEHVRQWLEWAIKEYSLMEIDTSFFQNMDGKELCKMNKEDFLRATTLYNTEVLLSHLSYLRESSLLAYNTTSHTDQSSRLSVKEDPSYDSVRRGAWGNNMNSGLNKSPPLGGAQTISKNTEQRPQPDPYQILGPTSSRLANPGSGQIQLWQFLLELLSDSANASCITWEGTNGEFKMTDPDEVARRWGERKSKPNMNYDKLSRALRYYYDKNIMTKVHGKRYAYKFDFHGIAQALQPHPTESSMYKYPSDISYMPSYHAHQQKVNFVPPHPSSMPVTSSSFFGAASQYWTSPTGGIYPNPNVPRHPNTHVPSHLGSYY
Procedure, shortened: (§1)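 A tag-only sample was pooled with DNA-barcoded human transcription factors that had been expressed in yeast as GST fusions and captured on glutathione beads. The pools were incubated for 30 min at room temperature with 200 nmole of a random double-stranded 16-mer DNA library in Tris/NaCl/DTT/glycerol buffer, then washed, crosslinked with 0.1% formaldehyde, proximity-ligated (BsaI/T4 ligase, 1 h, 37 °C), PCR-amplified and sequenced on an Illumina NextSeq500. Binding signal is each hexamer's read frequency for a factor divided by its frequency for the tag-only sample.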

[2] = biological target: T2, ELK1 (Homo sapiens, UniProt P19419 1-428); details: protein: recombinant; tags: N-terminal GST; dsDNA, one strand shown
T2 sequence: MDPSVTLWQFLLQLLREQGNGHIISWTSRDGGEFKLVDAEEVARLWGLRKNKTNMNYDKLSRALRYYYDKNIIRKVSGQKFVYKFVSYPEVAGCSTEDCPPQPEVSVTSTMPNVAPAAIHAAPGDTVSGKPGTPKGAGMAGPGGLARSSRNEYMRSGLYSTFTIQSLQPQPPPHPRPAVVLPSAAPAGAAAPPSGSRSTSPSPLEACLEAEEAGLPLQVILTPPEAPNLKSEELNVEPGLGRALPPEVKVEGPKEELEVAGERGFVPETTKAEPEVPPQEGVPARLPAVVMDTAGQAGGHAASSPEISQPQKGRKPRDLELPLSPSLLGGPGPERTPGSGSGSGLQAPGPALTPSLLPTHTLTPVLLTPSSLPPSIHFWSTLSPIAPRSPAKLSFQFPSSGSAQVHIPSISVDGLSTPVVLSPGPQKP
Procedure, shortened: as §1

[3] = biological target: T3, GABPA (Homo sapiens, UniProt Q06546 1-454); details: protein: recombinant; tags: N-terminal GST; dsDNA, one strand shown
T3 sequence: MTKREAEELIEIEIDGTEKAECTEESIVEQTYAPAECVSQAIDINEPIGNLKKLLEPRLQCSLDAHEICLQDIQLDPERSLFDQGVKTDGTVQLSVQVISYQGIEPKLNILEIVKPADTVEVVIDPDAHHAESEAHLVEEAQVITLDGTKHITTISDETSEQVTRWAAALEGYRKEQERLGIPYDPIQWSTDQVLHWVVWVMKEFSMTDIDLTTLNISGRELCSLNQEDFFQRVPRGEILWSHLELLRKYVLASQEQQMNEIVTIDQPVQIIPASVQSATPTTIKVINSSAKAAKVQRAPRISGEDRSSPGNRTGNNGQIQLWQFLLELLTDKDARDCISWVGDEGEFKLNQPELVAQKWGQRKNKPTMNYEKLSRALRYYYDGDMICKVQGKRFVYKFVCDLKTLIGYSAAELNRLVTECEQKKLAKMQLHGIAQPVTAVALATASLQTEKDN
Procedure, shortened: as §1

[4] = biological target: T4, ERG (Homo sapiens, UniProt P11308 1-479); details: protein: recombinant; tags: N-terminal GST; dsDNA, one strand shown
T4 sequence: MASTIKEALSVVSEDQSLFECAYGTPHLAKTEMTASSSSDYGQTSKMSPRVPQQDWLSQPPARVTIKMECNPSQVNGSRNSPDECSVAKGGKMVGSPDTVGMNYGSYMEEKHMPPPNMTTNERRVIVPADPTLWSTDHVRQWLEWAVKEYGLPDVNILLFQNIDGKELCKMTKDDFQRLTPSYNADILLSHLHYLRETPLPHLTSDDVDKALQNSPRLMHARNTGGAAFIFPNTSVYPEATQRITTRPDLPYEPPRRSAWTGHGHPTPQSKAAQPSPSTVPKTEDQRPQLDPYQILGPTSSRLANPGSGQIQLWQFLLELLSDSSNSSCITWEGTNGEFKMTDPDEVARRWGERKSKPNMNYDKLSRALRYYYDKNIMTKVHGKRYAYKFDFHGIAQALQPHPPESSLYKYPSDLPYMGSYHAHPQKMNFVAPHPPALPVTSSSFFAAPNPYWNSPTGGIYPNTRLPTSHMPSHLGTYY
Procedure, shortened: as §1

[5] = biological target: ELF1 (Homo sapiens, UniProt P32519 1-619); details: protein: recombinant; tags: N-terminal GST; dsDNA, one strand shown
Procedure, shortened: as §1

[6] = biological target: T5, EHF (Homo sapiens, UniProt Q9NZC4 1-300); details: protein: recombinant; tags: N-terminal GST; dsDNA, one strand shown
T5 sequence: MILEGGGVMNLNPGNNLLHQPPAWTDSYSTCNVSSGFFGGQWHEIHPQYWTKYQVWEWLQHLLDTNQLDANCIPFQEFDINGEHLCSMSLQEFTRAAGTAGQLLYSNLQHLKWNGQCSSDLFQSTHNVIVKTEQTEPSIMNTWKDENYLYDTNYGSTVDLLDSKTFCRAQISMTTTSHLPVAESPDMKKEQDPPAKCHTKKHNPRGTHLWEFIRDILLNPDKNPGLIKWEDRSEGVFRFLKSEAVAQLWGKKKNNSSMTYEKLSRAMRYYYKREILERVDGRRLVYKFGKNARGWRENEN
Procedure, shortened: as §1

[7] = biological target: SPI1 (Homo sapiens, UniProt P17947 1-270); details: protein: recombinant; tags: N-terminal GST; dsDNA, one strand shown
Procedure, shortened: as §1

[8] = biological target: SPIB (Homo sapiens, UniProt Q01892 1-262); details: protein: recombinant; tags: N-terminal GST; dsDNA, one strand shown
Procedure, shortened: as §1

[9] = biological target: T6, ELK3 (Homo sapiens, UniProt P41970 1-407); details: protein: recombinant; tags: N-terminal GST; dsDNA, one strand shown
T6 sequence: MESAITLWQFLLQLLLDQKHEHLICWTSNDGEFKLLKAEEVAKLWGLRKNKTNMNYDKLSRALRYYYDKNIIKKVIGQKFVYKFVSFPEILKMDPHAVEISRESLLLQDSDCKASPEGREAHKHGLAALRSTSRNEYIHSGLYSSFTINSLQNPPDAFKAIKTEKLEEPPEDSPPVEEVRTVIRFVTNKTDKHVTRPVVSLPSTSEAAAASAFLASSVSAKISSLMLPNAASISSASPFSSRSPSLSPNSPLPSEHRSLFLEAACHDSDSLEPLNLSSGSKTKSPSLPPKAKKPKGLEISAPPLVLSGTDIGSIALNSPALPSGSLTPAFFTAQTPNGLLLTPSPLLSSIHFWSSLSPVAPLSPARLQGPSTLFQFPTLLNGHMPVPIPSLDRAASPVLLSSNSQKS
Procedure, shortened: as §1

[10] = biological target: T7, FEV (Homo sapiens, UniProt Q99581 1-238); details: protein: recombinant; tags: N-terminal GST; dsDNA, one strand shown
T7 sequence: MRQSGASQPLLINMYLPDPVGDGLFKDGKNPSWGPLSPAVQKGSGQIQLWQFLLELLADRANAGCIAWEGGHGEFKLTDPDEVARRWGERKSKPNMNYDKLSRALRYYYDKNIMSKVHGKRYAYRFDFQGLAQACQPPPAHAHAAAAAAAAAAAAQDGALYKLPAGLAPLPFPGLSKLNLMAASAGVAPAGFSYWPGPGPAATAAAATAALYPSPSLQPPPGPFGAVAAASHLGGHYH
Procedure, shortened: as §1

[11] = biological target: ETV5 (Homo sapiens, UniProt P41161 1-510); details: protein: recombinant; tags: N-terminal GST; dsDNA, one strand shown
Procedure, shortened: as §1

[12] = biological target: HSF1 (Homo sapiens, UniProt Q00613 1-529); details: protein: recombinant; tags: N-terminal GST; chain copies: 3; dsDNA, one strand shown
Procedure, shortened: as §1

[13] = biological target: T8, SPIC (Homo sapiens, UniProt Q8N5J4 1-248); details: protein: recombinant; tags: N-terminal GST; dsDNA, one strand shown
T8 sequence: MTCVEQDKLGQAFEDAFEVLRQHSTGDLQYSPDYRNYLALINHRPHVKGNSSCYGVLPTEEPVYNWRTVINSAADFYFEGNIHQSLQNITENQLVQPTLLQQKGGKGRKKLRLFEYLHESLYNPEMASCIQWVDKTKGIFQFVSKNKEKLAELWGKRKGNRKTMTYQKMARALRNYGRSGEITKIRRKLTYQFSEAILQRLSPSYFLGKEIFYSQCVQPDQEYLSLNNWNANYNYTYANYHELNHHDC
Procedure, shortened: as §1

[14] = biological target: ELF4 (Homo sapiens, UniProt Q99607 1-663); details: protein: recombinant; tags: N-terminal GST; dsDNA, one strand shown
Procedure, shortened: as §1

[15] = biological target: T9, ELK4 (Homo sapiens, UniProt P28324-2 1-405); details: protein: recombinant; tags: N-terminal GST; dsDNA, one strand shown
T9 sequence: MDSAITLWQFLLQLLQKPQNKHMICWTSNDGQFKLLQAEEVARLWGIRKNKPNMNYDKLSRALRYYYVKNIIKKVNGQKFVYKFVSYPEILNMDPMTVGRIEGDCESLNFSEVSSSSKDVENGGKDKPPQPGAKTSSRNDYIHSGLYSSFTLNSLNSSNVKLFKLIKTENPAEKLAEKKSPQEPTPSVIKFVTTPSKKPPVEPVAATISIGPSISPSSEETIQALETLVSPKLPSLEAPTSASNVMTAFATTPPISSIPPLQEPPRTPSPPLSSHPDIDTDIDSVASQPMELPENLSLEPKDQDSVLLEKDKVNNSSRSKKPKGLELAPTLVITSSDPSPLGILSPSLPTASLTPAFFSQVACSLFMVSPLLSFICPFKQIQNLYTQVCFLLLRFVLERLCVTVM
Procedure, shortened: as §1

[16] = biological target: T10, ETV2 (Homo sapiens, UniProt O00321 1-342); details: protein: recombinant; tags: N-terminal GST; dsDNA, one strand shown
T10 sequence: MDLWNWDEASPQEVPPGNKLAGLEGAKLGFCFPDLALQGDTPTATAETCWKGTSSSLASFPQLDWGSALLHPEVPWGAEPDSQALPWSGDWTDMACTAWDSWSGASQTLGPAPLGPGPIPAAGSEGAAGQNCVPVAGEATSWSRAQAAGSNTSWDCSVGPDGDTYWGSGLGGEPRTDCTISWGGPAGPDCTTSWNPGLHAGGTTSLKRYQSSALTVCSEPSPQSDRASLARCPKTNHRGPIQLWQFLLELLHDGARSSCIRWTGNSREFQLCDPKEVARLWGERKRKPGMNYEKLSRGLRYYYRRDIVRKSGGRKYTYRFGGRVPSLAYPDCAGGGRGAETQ
Procedure, shortened: as §1

[17] = biological target: T11, ELF3 (Homo sapiens, UniProt P78545 1-371); details: protein: recombinant; tags: N-terminal GST; dsDNA, one strand shown
T11 sequence: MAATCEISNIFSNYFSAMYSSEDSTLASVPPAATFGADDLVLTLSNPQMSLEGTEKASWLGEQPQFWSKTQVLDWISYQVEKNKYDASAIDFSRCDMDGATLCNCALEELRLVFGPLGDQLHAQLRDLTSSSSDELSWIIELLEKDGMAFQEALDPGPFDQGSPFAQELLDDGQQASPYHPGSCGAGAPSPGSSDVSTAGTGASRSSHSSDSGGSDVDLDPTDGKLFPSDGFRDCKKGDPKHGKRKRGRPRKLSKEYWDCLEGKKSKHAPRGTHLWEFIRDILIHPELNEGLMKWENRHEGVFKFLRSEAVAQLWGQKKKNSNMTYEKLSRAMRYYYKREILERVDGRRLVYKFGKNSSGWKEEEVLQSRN
Procedure, shortened: as §1

[18] = biological target: CRX (Homo sapiens, UniProt O43186 1-299); details: protein: recombinant; tags: N-terminal GST; dsDNA, one strand shown
Procedure, shortened: as §1

[19] = biological target: ETV1 (Homo sapiens, UniProt P50549 1-477); details: protein: recombinant; tags: N-terminal GST; dsDNA, one strand shown
Procedure, shortened: as §1

Chain of ETV5 (P41161 whole entry): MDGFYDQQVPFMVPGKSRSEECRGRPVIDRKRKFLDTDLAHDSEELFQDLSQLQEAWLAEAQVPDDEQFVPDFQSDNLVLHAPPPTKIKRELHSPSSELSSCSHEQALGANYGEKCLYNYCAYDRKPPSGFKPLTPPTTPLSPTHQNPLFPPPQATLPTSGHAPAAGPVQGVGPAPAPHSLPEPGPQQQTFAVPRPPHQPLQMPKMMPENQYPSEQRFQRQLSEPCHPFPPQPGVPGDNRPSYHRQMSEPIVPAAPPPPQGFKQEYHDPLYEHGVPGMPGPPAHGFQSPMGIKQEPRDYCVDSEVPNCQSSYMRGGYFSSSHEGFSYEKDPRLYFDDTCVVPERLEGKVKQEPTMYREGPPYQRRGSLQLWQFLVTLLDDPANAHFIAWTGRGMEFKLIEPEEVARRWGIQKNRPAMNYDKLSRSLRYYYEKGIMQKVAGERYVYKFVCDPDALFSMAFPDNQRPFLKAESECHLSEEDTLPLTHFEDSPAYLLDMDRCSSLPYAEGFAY
Chain of ELF4 (Q99607 whole entry): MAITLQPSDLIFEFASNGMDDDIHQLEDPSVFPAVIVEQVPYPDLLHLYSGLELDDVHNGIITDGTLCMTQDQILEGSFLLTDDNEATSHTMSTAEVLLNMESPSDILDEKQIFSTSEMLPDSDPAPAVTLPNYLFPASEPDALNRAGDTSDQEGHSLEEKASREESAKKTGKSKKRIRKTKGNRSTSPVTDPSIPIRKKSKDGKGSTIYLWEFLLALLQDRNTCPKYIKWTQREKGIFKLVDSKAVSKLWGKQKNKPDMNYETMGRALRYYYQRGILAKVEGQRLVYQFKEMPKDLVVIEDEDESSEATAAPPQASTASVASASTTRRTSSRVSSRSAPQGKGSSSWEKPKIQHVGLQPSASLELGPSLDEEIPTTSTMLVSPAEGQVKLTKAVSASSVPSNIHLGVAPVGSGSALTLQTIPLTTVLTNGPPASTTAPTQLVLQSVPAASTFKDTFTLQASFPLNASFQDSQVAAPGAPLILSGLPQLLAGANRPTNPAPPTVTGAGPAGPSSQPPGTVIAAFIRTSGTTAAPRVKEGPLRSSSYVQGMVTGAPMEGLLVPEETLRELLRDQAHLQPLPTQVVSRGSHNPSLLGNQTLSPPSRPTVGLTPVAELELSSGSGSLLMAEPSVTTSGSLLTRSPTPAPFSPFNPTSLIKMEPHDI
Chain of SPIB (Q01892 whole entry): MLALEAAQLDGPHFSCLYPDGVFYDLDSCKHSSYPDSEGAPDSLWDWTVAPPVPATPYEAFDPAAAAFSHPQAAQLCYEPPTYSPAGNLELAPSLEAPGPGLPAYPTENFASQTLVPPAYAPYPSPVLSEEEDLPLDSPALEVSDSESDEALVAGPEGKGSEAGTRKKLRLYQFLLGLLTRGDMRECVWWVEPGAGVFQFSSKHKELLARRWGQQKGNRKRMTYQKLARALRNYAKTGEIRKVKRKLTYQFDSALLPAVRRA
Chain of CRX (O43186 whole entry): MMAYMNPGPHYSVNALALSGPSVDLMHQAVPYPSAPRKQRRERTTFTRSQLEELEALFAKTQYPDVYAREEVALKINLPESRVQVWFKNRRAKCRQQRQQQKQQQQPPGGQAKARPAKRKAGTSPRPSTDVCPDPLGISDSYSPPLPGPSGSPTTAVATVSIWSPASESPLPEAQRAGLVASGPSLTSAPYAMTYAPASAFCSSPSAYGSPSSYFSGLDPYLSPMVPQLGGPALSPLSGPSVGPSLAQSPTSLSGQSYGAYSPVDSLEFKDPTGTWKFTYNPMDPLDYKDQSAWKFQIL
Chain of ETV1 (P50549 whole entry): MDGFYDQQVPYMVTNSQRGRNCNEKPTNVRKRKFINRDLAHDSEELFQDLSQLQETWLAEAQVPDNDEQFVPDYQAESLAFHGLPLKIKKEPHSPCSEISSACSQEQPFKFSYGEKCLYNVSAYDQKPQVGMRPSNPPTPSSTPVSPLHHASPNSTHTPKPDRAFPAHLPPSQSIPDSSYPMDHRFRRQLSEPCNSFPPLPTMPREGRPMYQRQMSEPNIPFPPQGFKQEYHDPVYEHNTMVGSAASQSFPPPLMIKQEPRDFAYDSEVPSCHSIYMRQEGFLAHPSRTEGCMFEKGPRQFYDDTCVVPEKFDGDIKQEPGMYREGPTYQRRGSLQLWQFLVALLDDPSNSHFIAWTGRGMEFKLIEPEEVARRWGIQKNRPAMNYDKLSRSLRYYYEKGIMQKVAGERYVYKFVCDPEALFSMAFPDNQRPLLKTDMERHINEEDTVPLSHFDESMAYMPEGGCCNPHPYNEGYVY
Chain of ELF1 (P32519 whole entry): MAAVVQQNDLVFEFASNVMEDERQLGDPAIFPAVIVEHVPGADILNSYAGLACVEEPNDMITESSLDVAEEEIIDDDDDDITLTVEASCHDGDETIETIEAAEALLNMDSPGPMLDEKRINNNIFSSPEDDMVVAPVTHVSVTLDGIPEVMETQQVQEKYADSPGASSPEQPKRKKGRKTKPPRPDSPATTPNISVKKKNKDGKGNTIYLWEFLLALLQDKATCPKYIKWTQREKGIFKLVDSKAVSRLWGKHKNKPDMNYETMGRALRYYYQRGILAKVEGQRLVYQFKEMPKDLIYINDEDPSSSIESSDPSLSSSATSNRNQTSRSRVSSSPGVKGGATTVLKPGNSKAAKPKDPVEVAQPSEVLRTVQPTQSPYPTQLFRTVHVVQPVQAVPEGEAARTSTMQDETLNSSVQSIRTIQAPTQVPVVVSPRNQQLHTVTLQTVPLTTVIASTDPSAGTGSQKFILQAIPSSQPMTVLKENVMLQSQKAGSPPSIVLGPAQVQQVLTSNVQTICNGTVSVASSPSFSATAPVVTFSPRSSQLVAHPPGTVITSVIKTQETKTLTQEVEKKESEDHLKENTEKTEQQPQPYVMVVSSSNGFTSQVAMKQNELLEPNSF
Chain of HSF1 (Q00613 whole entry): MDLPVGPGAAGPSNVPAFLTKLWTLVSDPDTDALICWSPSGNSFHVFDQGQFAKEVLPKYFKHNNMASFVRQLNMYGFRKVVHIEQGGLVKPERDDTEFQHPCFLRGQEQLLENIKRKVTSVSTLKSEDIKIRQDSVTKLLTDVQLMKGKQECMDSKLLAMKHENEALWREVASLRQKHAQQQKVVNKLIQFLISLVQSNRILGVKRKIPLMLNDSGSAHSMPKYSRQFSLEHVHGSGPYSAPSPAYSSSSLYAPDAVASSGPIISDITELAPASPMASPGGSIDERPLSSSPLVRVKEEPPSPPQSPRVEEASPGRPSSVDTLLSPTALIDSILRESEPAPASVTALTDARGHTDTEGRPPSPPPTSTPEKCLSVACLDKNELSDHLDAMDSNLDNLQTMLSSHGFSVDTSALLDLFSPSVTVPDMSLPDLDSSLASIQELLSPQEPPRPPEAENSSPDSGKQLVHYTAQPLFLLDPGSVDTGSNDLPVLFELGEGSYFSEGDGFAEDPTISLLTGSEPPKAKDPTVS

Sequence: GCTCTT
- binding signal [1]: 1.58 fold enrichment (6-mer frequency, TF over GST control)
- binding signal [2]: 1.55 fold enrichment (6-mer frequency, TF over GST control)
- binding signal [3]: 1.52 fold enrichment (6-mer frequency, TF over GST control)
- binding signal [4]: 1.39 fold enrichment (6-mer frequency, TF over GST control)
- binding signal [5]: 1.66 fold enrichment (6-mer frequency, TF over GST control)
- binding signal [6]: 1.29 fold enrichment (6-mer frequency, TF over GST control)
- binding signal [7]: 1.37 fold enrichment (6-mer frequency, TF over GST control)
- binding signal [8]: 1.49 fold enrichment (6-mer frequency, TF over GST control)
- binding signal [9]: 1.56 fold enrichment (6-mer frequency, TF over GST control)
- binding signal [10]: 1.48 fold enrichment (6-mer frequency, TF over GST control)
- binding signal [11]: 1.53 fold enrichment (6-mer frequency, TF over GST control)
- binding signal [12]: 1.34 fold enrichment (6-mer frequency, TF over GST control)
- binding signal [13]: 1.31 fold enrichment (6-mer frequency, TF over GST control)
- binding signal [14]: 1.56 fold enrichment (6-mer frequency, TF over GST control)
- binding signal [15]: 1.41 fold enrichment (6-mer frequency, TF over GST control)
- binding signal [16]: 1.61 fold enrichment (6-mer frequency, TF over GST control)
- binding signal [17]: 1.58 fold enrichment (6-mer frequency, TF over GST control)
- binding signal [18]: 1.55 fold enrichment (6-mer frequency, TF over GST control)
- binding signal [19]: 1.54 fold enrichment (6-mer frequency, TF over GST control)
